PubChem BioAssay
Results with a measured potency or affinity are listed apart. Records with an inconclusive call do not appear. The source made the active and inactive calls.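 How the source made its calls, unless noted: active means signal drop whose fitted half-maximal concentration is at most twice the top valid dose, in every test run; inconclusive means mixed calls across runs, poor fit, or flat 30 to 70% inhibition; inactive means wrong direction, flat within 30%, or potency beyond limit.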

Columns and labels:
[1] = RMG-1 ovarian cancer cell viability loss – cherry-pick, dose response (AID 687029);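 further: cells exposed to compound for 96 hours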
[2] = IOSE-T80 viability loss, PAX8-independent line – cell-based, cherry-pick, selectivity assay for PAX8 inhibitor project, dose response (AID 687032;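 active means fitted half-maximal concentration for viability loss no higher than twice the top valid dose, in every repeat run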;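 further: cells exposed to compound for 96 h before reading; 0% = neutral control wells and -100% = 2 µM mitoxantrone kill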)
[3] = CMV-driven luciferase expression suppression in HEK293 – cell-based, luminescence, dry powder, counter-screen for Pax8 inhibitor project, dose response (AID 743020;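 active means signal-lowering compounds whose fitted half-maximal concentration is at or below twice the top tested dose in every run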;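 further: HEK293 cells stably expressing the CMV luciferase reporter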)
[4] = general cell-killing toxicity readout – plate reader, dry powder samples, cytotoxicity control for PAX8 inhibitor project, dose response (AID 743021; call rule not given here)

Cc1ccccc1N=C1N=C(N)c2ccccc21
inactive: outcome [1] | outcome [2] | outcome [3] | outcome [4]

N=c1n(Cc2ccccc2)c2ccccc2n1CC(O)COc1ccc(Cl)cc1Cl (configuration not stated)
inactive: outcome [1] | outcome [2] | outcome [3] | outcome [4]

O=C(NC1CC1)c1ccc2c(c1)C1C3CCC(C3)C1C(c1ccccc1)N2 (configuration not stated)
inactive: outcome [1] | outcome [2] | outcome [3] | outcome [4]

CN(C[C@H]1N[C@@H](CO)[C@@H]1c1ccc(C2=CCCC2)cc1)C(=O)c1ccc(F)cc1
inactive: outcome [1] | outcome [2] | activity change, negative = inhibition [3] 0.4% [at 8 µM]

COc1ccc(S(=O)(=O)Nc2ccc3c(c2)C(=O)N([C@H](C)CO)C[C@H](C)[C@@H](CN(C)S(=O)(=O)c2ccc(C)cc2)OCCCC[C@H](C)O3)cc1
inactive: outcome [1] | outcome [2] | outcome [3] | outcome [4]

O=C(C[C@@H]1C[C@H]2c3cc(NS(=O)(=O)c4ccc(F)cc4)ccc3O[C@H]2[C@@H](CO)O1)NCc1ccc(Oc2ccccc2)cc1
inactive: outcome [1] | outcome [2] | outcome [3] | outcome [4]

C[C@H](CO)N1C[C@H](C)[C@@H](CN(C)Cc2ccncc2)Oc2ccc(NC(=O)Nc3ccc(C(F)(F)F)cc3)cc2CC1=O
inactive: outcome [1] | outcome [2] | outcome [3] | outcome [4]

C=C1C(=O)[C@@]23[C@H](O)C[C@@H]4C(C)(C)CC[C@H](O)[C@@]4(C)[C@@H]2CC[C@@H]1[C@H]3O
inactive: outcome [1] | outcome [2] | outcome [3] | outcome [4]

COc1ccc(-c2cc(-c3ccccc3)c(C#N)c(S(C)(=O)=O)n2)cc1
inactive: outcome [1] | outcome [2] | outcome [3] | outcome [4]

Cc1[nH]nc2nc(SCC(=O)NC3CCCCC3)n(-c3ccc(Br)cc3)c(=N)c12
inactive: outcome [1] | outcome [2] | outcome [3] | outcome [4]

COc1ccc(C(=O)NNC(=O)c2ccccn2)cc1
inactive: outcome [1] | outcome [2] | outcome [3]

CC[C@@]1(O)C(=O)OCc2c1cc1n(c2=O)Cc2cc3c(CN(C)C)c(O)ccc3nc2-1
inactive: outcome [1] | outcome [2] | outcome [3] | outcome [4]

C=C1C(=O)[C@]23C[C@H]1CC[C@H]2[C@]1(C)[C@@H](OC(C)=O)CC[C@@](C)(C(=O)OC)[C@H]1C[C@@H]3OC(C)=O
inactive: outcome [1] | outcome [2] | outcome [3] | activity change, negative = cytotoxicity [4] -15.7% [at 8 µM]

COC(=O)C12OCC34C(CC5C(C)=C(O)C(=O)CC5(C)C3C(O)C1O)OC(=O)C(OC(=O)C=C(C)C)C24 (configuration not stated)
inactive: outcome [1] | outcome [2] | outcome [3] | outcome [4]

CCN(c1nc(N)c(C(=O)N=C(N)N)nc1Cl)C(C)C
inactive: outcome [1] | outcome [2] | outcome [3] | outcome [4]

O=C1C=CC(=C(c2ccc(O)cc2)c2ccc(O)cc2)C=C1
inactive: outcome [1] | outcome [2] | outcome [3] | outcome [4]

CC[C@@H](C(=O)[C@@H](C)[C@@H](O)[C@H](C)CCc1ccc(C)c(O)c1C(=O)O)[C@H]1O[C@](CC)([C@H]2CC[C@](O)(CC)[C@H](C)O2)C[C@@H]1C
inactive: outcome [1] | outcome [2] | outcome [3]

Nc1ncnc2c(C3OC(CO)C(O)C3O)scc12 (configuration not stated)
inactive: outcome [1] | outcome [2] | outcome [3] | outcome [4]

COc1ccc(-c2ccc3c(c2)[C@H]2[C@H](CCN2S(=O)(=O)c2ccc(OC)cc2)[C@H](CO)N3C)cc1
inactive: outcome [1] | outcome [2] | outcome [3] | outcome [4]

O=S(=O)(/C(=C/c1ccc(C(F)(F)F)cc1)c1nc2ccccc2[nH]1)c1ccccc1
inactive: outcome [1] | outcome [2] | outcome [3] | outcome [4]

CC(C)OCCCNC(=O)c1cccc(NC(=O)c2ccccc2)c1
inactive: outcome [1] | outcome [2] | outcome [3] | outcome [4]

COc1ccc(NS(=O)(=O)c2ccc(N3CCCC3)c(NC(=S)Nc3ccc(SC(F)F)cc3)c2)cc1
inactive: outcome [1] | outcome [2] | outcome [3] | outcome [4]

O=C(CN1C(=O)c2ccccc2S1(=O)=O)N1CCc2ccccc21
inactive: outcome [1] | outcome [2] | outcome [3] | outcome [4]

C#CCN(C[C@H]1[C@H](OC(=O)Nc2c(C)noc2C)[C@H](OC(=O)Nc2c(C)noc2C)C[C@@H](C(=O)OC)[C@H]1C(=O)OC)S(=O)(=O)c1ccc(C)cc1
inactive: outcome [1] | outcome [2] | outcome [3] | outcome [4]

O=S(=O)(c1ccc2c(c1)C(=NO)c1cc(S(=O)(=O)N3CCCCC3)ccc1-2)N1CCCCC1
inactive: outcome [1] | outcome [2] | outcome [3]

Oc1ccc(/C=N\Nc2cc(N3CCOCC3)nc(N3CCOCC3)n2)c(O)c1
inactive: outcome [1] | outcome [2] | outcome [3] | outcome [4]

O=C(N/N=C/c1ccc(Cl)c([N+](=O)[O-])c1)c1cc(-c2ccc3c4c(cccc24)CC3)n[nH]1
inactive: outcome [1] | outcome [2] | outcome [3] | outcome [4]

O=C(CCCN1C(=O)/C(=C/c2ccccc2OC(F)F)SC1=S)Nc1cccnc1
inactive: outcome [1] | outcome [2] | outcome [3] | outcome [4]

CCC(=O)Oc1ccc2c(C)cc(=O)oc2c1C(=O)c1ccccc1
inactive: outcome [1] | outcome [2] | outcome [3] | outcome [4]

CC(C)=CCC/C(C)=C/CNC(=O)C[C@H]1C[C@H](C(=O)N2CCOCC2)[C@@]2(C)c3[nH]c4ccc(Cl)cc4c3CCN2C1=O
inactive: outcome [1] | outcome [2] | outcome [3] | outcome [4]

CC(=O)NC(CCc1ccc(Cl)c(Cl)c1)c1cccc(O)c(=O)c1 (configuration not stated)
inactive: outcome [1] | outcome [2] | outcome [3] | outcome [4]

C[C@H](CO)N1C[C@H](C)[C@@H](CN(C)Cc2ccccc2)OCCCC[C@H](C)Oc2ccc(NC(=O)Nc3ccc(C(F)(F)F)cc3)cc2C1=O
inactive: outcome [1] | outcome [2] | outcome [3] | outcome [4]

CCCN(CCC)Cc1c(C(=O)N/N=C/C(C)=C\c2ccco2)nnn1-c1nonc1N
inactive: outcome [1] | outcome [2] | outcome [3] | outcome [4]

O=C(c1nnsc1S(=O)(=O)c1ccc(Cl)cc1)N1CCOCC1
inactive: outcome [1] | outcome [2] | outcome [3] | outcome [4]

C[C@H](CO)N1C[C@H](C)[C@H](CN(C)S(=O)(=O)c2cccc(F)c2)OCc2ccccc2-c2c(n(C)c3ccccc23)C1=O
inactive: outcome [1] | outcome [2] | outcome [3] | outcome [4]

C=CC(=O)N1C/C(=C/c2ccc(Cl)cc2)C(=O)/C(=C\c2ccc(Cl)cc2)C1
inactive: outcome [1] | outcome [2] | outcome [3] | outcome [4]

COc1ccc(C(C(=O)NC2CCCCC2)N(C(=O)CCl)c2cccc(Cl)c2)cc1 (configuration not stated)
inactive: outcome [1] | outcome [2] | outcome [3]

COc1ccc(C(=O)N/N=C/c2ccc(OC)c(CN3CCN(c4ccc(F)cc4)CC3)c2)cc1
inactive: outcome [1] | outcome [2] | outcome [3] | outcome [4]

CCc1ccc(CNC(=O)C2CCCN(c3nnc(C)c4c(C)n(-c5ccccc5)nc34)C2)cc1 (configuration not stated)
inactive: outcome [1] | outcome [2] | outcome [3] | outcome [4]

CC(C)c1ccc(/C=C(\c2nc3ccccc3[nH]2)S(=O)(=O)c2ccccc2)cc1
inactive: outcome [1] | outcome [2] | outcome [3] | outcome [4]

C=C(C)C(=O)OC1(C(F)(F)F)Oc2cc(C)ccc2NC1=O (configuration not stated)
inactive: outcome [1] | outcome [2] | outcome [3] | outcome [4]

Oc1ccc(C[C@H]2CNC(=S)N2CC2CCCN2C[C@H](Cc2ccccc2)N2C[C@H](Cc3ccc(O)cc3)N(CCc3ccccc3)C2=S)cc1 (some centres not stated)
inactive: outcome [1] | outcome [2] | outcome [3] | outcome [4]

COc1cccc(/C=N/NC(=O)c2ccc(N3CCCC3=O)cc2)c1
inactive: outcome [1] | outcome [2] | outcome [3] | outcome [4]

O=C1/C(=C\c2ccc(Cl)c(Cl)c2)CN(C(=O)CCN2CCOCC2)C/C1=C/c1ccc(Cl)c(Cl)c1
inactive: outcome [1] | outcome [2] | outcome [3] | outcome [4]

COc1ccc(O)c(/C=N/NC(=O)c2ccc(N3CCCC3=O)cc2)c1
inactive: outcome [1] | outcome [2] | outcome [3] | outcome [4]

C[C@@H]1CCCCO[C@@H](CN(C)Cc2ccc(Cl)c(Cl)c2)[C@H](C)CN([C@@H](C)CO)C(=O)c2cc(NC(=O)CCC(F)(F)F)ccc2O1
inactive: outcome [1] | outcome [2] | outcome [3] | outcome [4]

O=C(Nc1cccc(Br)c1)c1ccc2c(c1)SC1=NS(=O)(=O)CCN12
inactive: outcome [1] | outcome [2] | outcome [3] | outcome [4]

COc1nn(-c2ccccc2)c(=O)c(Cl)c1Cl
inactive: outcome [1] | outcome [2] | outcome [3] | outcome [4]
